Measured values reported in PubChem BioAssay AID1159580 (chemical genetic matrix, 2015).
Hit rate of the full screen: of about 5,500 compounds, about 2,000 (36%) were called active. Roughly 18% stayed inconclusive and do not appear here. Rule as the data show it: active = normalized growth mostly below about 0.91 (no sharp cut-off); inconclusive = no clear call, values can overlap the other calls; inactive = mostly above about 0.92. This is one part of the list.

Assay: chemical genetic growth profiling, strain panel (AID 1159580);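 also: tested at 20 µM; growth read once vehicle control cultures reached saturation at 30 °C; 1 = growth at the plate median or of vehicle wells; lower values mean less growth of the strain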
Conditions: growth OD

Measured: normalized growth

COc1ccc2c(c1)OC[C@@H](Cc1ccc(OC)c(OC)c1)[C@@H]2O
inactive: S. cerevisiae deletion strains, locus YJR075W, strain HOC1, active compounds read low 0.951 | S. cerevisiae deletion strains, locus YKL009W, strain mrt4, active compounds read low 0.985 | S. cerevisiae deletion strains, locus YKL068W, active compounds read low 0.988 | S. cerevisiae deletion strains, locus YKL085W, strain MDH1 (second series), active compounds read low 0.956 | S. cerevisiae deletion strains, locus YKL085W, strain MDH1, active compounds read low 0.956 | S. cerevisiae deletion strains, locus YKL160W, strain elf1, active compounds read low 1 | S. cerevisiae deletion strains, locus YKL190W, strain CNB1, active compounds read low 1 | S. cerevisiae deletion strains, locus YKR026C, strain gcn3, active compounds read low 0.992 | S. cerevisiae deletion strains, locus YKR091W, strain srl3, active compounds read low 0.988 | S. cerevisiae deletion strains, locus YLL001W, strain dnm1, active compounds read low 0.99 | S. cerevisiae deletion strains, locus YLL026W, active compounds read low 0.995 | S. cerevisiae deletion strains, locus YLL041C, strain sdh2, active compounds read low 0.989 | S. cerevisiae deletion strains, locus YLR027C, strain aat2, active compounds read low 0.989 | S. cerevisiae deletion strains, locus YLR039C, strain RIC1, active compounds read low 0.749 | S. cerevisiae deletion strains, locus YLR058C, strain SHM2, active compounds read low 0.997 | S. cerevisiae deletion strains, locus YLR102C, strain apc9, active compounds read low 0.987 | S. cerevisiae deletion strains, locus YLR113W, strain HOG1, active compounds read low 0.875 | S. cerevisiae deletion strains, locus YLR221C, strain rsa3, active compounds read low 1.01 | S. cerevisiae deletion strains, locus YLR258W, strain gsy2, active compounds read low 0.979 | S. cerevisiae deletion strains, locus YLR262C, strain YPT6, active compounds read low 0.805 | S. cerevisiae deletion strains, locus YLR268W, strain sec22, active compounds read low 0.999 | S. cerevisiae deletion strains, locus YLR320W, strain mms22, active compounds read low 0.971 | S. cerevisiae deletion strains, locus YLR330W, strain CHS5, active compounds read low 0.993 | S. cerevisiae deletion strains, locus YLR342W, strain FKS1 (second series), active compounds read low 0.958 | S. cerevisiae deletion strains, locus YLR342W, strain FKS1, active compounds read low 0.973 | S. cerevisiae deletion strains, locus YLR357W, strain rsc2, active compounds read low 0.998 | S. cerevisiae deletion strains, locus YLR370C, strain arc18, active compounds read low 1 | S. cerevisiae deletion strains, locus YLR371W, strain rom2, active compounds read low 0.985 | S. cerevisiae deletion strains, locus YLR384C, strain iki3, active compounds read low 0.982 | S. cerevisiae deletion strains, locus YLR418C, strain cdc73, active compounds read low 1.01 | S. cerevisiae deletion strains, locus YML016C, strain PPZ1, active compounds read low 1 | S. cerevisiae deletion strains, locus YML032C, strain rad52, active compounds read low 0.981 | S. cerevisiae deletion strains, locus YML120C, strain ndi1, active compounds read low 0.986 | S. cerevisiae deletion strains, locus YML124C, strain tub3, active compounds read low 0.988 | S. cerevisiae deletion strains, locus YMR058W, strain fet3, active compounds read low 1.01 | S. cerevisiae deletion strains, locus YMR078C, strain ctf18, active compounds read low 0.986 | S. cerevisiae deletion strains, locus YMR125W, strain sto1, active compounds read low 1.01 | S. cerevisiae deletion strains, locus YMR129W, active compounds read low 0.985 | S. cerevisiae deletion strains, locus YMR205C, strain PFK2, active compounds read low 0.955 | S. cerevisiae deletion strains, locus YMR223W, strain ubp8, active compounds read low 0.987 | S. cerevisiae deletion strains, locus YMR231W, strain pep5, active compounds read low 0.987 | S. cerevisiae deletion strains, locus YMR263W, strain SAP30, active compounds read low 1.01 | S. cerevisiae deletion strains, locus YMR307W, strain GAS1, active compounds read low 0.945 | S. cerevisiae deletion strains, locus YNL067W, strain RPL9B, active compounds read low 1.01 | S. cerevisiae deletion strains, locus YNL071W, strain lat1, active compounds read low 0.994 | S. cerevisiae deletion strains, locus YNL128W, strain TEP1, active compounds read low 1.01 | S. cerevisiae deletion strains, locus YNL153C, strain GIM3, active compounds read low 1.01 | S. cerevisiae deletion strains, locus YNL183C, strain NPR1, active compounds read low 0.933 | S. cerevisiae deletion strains, locus YNL209W, strain ssb2, active compounds read low 1.01 | S. cerevisiae deletion strains, locus YNL233W, strain BNI4, active compounds read low 0.978 | S. cerevisiae deletion strains, locus YNL248C, strain rpa49, active compounds read low 1.01 | S. cerevisiae deletion strains, locus YNL250W, strain rad50, active compounds read low 1 | S. cerevisiae deletion strains, locus YNL271C, strain bni1, active compounds read low 0.992 | S. cerevisiae deletion strains, locus YNL298W, strain CLA4, active compounds read low 0.992 | S. cerevisiae deletion strains, locus YNL307C, strain MCK1, active compounds read low 0.953 | S. cerevisiae deletion strains, locus YNL322C, strain KRE1 (second series), active compounds read low 0.967 | S. cerevisiae deletion strains, locus YNL322C, strain KRE1, active compounds read low 0.999 | S. cerevisiae deletion strains, locus YNR049C, strain mso1, active compounds read low 0.99 | S. cerevisiae deletion strains, locus YNR052C, strain pop2, active compounds read low 0.977 | S. cerevisiae deletion strains, locus YOL006C, strain TOP1, active compounds read low 0.993 | S. cerevisiae deletion strains, locus YOL147C, strain pex11, active compounds read low 0.985 | S. cerevisiae deletion strains, locus YOR001W, strain rrp6, active compounds read low 1.01 | S. cerevisiae deletion strains, locus YOR061W, strain CKA2, active compounds read low 1 | S. cerevisiae deletion strains, locus YOR069W, strain VPS5, active compounds read low 0.992 | S. cerevisiae deletion strains, locus YOR070C, strain gyp1, active compounds read low 0.998 | S. cerevisiae deletion strains, locus YOR080W, strain dia2, active compounds read low 0.974 | S. cerevisiae deletion strains, locus YOR083W, strain WHI5, active compounds read low 0.987 | S. cerevisiae deletion strains, locus YOR106W, strain vam3, active compounds read low 1.02 | S. cerevisiae deletion strains, locus YOR136W, strain idh2, active compounds read low 0.991 | S. cerevisiae deletion strains, locus YOR144C, strain elg1, active compounds read low 0.987 | S. cerevisiae deletion strains, locus YOR184W, strain ser1, active compounds read low 0.952 | S. cerevisiae deletion strains, locus YOR231W, strain MKK1, active compounds read low 0.976 | S. cerevisiae deletion strains, locus YOR265W, strain rbl2, active compounds read low 1.01 | S. cerevisiae deletion strains, locus YOR270C, strain vph1, active compounds read low 1.01 | S. cerevisiae deletion strains, locus YOR290C, strain snf2, active compounds read low 1 | S. cerevisiae deletion strains, locus YOR316C, strain cot1, active compounds read low 0.99 | S. cerevisiae deletion strains, locus YPL051W, strain arl3, active compounds read low 0.982 | S. cerevisiae deletion strains, locus YPL055C, strain LGE1, active compounds read low 0.996 | S. cerevisiae deletion strains, locus YPL078C, strain atp4, active compounds read low 1.01 | S. cerevisiae deletion strains, locus YPL106C, strain sse1, active compounds read low 0.99 | S. cerevisiae deletion strains, locus YPL240C, strain hsp82, active compounds read low 0.995 | S. cerevisiae deletion strains, locus YPL241C, strain CIN2, active compounds read low 0.998 | S. cerevisiae deletion strains, locus YPL256C, strain CLN2, active compounds read low 0.983 | S. cerevisiae deletion strains, locus YPR119W, strain clb2, active compounds read low 0.983 | S. cerevisiae deletion strains, locus YPR141C, strain kar3, active compounds read low 0.995 | S. cerevisiae deletion strains, locus YPR163C, strain tif3, active compounds read low 0.995 | S. cerevisiae deletion strains, locus YPR167C, strain met16, active compounds read low 0.985 | S. cerevisiae deletion strains, strain wtn01, active compounds read low 0.982 | S. cerevisiae strains, strain wild type, active compounds read low 1.01
active: S. cerevisiae deletion strains, locus YKR001C, strain vps1, active compounds read low 0.892 | S. cerevisiae deletion strains, locus YLR262C, strain YPT6 (second series), active compounds read low 0.831
